Each structure is given as a SMILES string. Compounds without any hit were thinned out: in the full panel of roughly 83,000, 20% have a hit.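 Treatment: one concentration, 48 hours, 96-well format. Scoring: percent growth, with anything below 10 considered active.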 Values without a mark were called inactive.

This test has as its system SNB-19 CNS. Put plainly: NCI-60 one-dose screen, 48 h (100 = growth as untreated, 0 = no growth, -100 = all killed). Conditions: 10 µM unless noted. On the procedure: Growth inhibition of the SNB-19 human tumor cell line is measured as a screen for anti-cancer activity. Cells are grown in 96 well plates and exposed to the test compound for 48 hours. Compounds are tested at a single concentration, which is 10^-5 M for most compounds. The reported endpoint is percent growth (GI% or GIPRCNT), where numbers from 0 - 100% represent growth inhibition, and numbers from -100% - 0 represent cell death. For example, a value of 40 represents 60% growth inhibition. A value of 0 means no net growth occurred over the course of the experiment. A value of -40 indicates 40% of cells at the beginning of the experiment died by the end of the experiment. A value of -100 means all cells are dead at the end of the experiment.
NCI-60 Human Tumor Cell Lines Screen was performed using the standard one-dose NCI protocol, which is described in more detail at https://dtp.cancer.gov/discovery_development/nci-60/default.htm.
Compounds with GIPRCNT values below 10 were considered active. Activity score was based on GIPRCNT using the following formula: […]
Score is 0 for GIPRCNT values of 100 or above, 50 for GIPRCNT values of 0, and 100 for GIPRCNT values of -100.
In the case of `COC(=O)/C=C1\S/C(=N\Nc2ccc([N+](=O)[O-])cc2[N+](=O)[O-])N(C2CCCCC2)C1=O`, the growth was 51.3%.
Regarding `COc1ccc(CN2c3ccccc3CCc3ccccc32)cc1F`, the growth is 39%.
With `CC1CN(C2CCCCC2)C(=S)N(c2ccccc2)C1=O` (stereo not given), the growth was 101%.
With `COc1cccc(-c2nn(-c3ccccc3)cc2-c2ccnc(N3CCOCC3)c2)c1`, the growth was 99.9%.
To `Cc1ccc(C(=O)NN2C(=O)CSC2c2ccc(Cl)cc2)cn1` (stereo not given) belongs 85.6%.
`O=C(Oc1cccc2ccccc12)Oc1cccc2ccccc12`: the growth was 103%.
To `CCCCCCN1C(=O)/C(=c2\sc3n(c2=O)C2C(NN=3)N(CC)C(=O)N2CC)c2ccccc21` (stereo not given) belongs 22.5%; to `c1ccc(CO[C@H]2CO[C@H]3[C@@H]2OC[C@@H]3Oc2ccc(Nc3ncnc4ccsc34)cc2)cc1`, 82.7%; to `COc1nc2ccc(C)cc2cc1-c1nc2c(cnn2-c2ccc(Br)cc2)c(=O)[nH]1`, 41.8%.
In the case of `COc1cc(C2CC(c3cccc(Br)c3)=NN2C(C)=O)cc(OC)c1OC` (stereo not given), the growth was 40.8%.
Then `Nc1nn(C(=O)Nc2ccc(Cc3ccccc3)cc2)c2ccc(Cl)cc12`, with 83.4%; and `C=CCNc1ccc2c3c(cccc13)C(=O)N(N1C(=O)c3cccc4cccc(c34)C1=O)C2=O`, with 99.3%.
To `CCN1C(=O)N(CC)C2Nn3c(s/c(=C4\C(=O)N(CC(C)C)c5ccccc54)c3=O)=NC21` (stereo not given) belongs 54.7%.
To `COc1ccc(C2C(N)=NNC2c2cccc(O)c2)cc1` (stereo not given) belongs 81.3%; to `COC(=O)c1ccc2[nH]c(O)c(C(=Nc3ccc(N(C)C(=O)CN4CCN(C)CC4)cc3)c3ccccc3)c2c1`, 42.6%; to `COc1ccc(C2C(C#N)=C(N)Oc3c2sc2c(C)cccc32)cc1` (stereo not given), 26.3%.
`NS(=O)(=O)c1ccc(-n2nc(C(=O)N/N=C\c3ccc(F)cc3)cc2-c2ccc(Br)cc2)cc1`: the growth is 83%.
Then `CN1C(=O)N(C)C2Nn3c(s/c(=C\c4ccccc4)c3=O)=NC21` (stereo not given), with 95.6%.
Then `C[C@H](C(=O)Nc1ccc(S(N)(=O)=O)cc1)S(=O)(=O)c1ccccc1`, with 95.5%.
As for `c1cc(-c2nnc(SSc3ncnc4nc[nH]c34)o2)ccn1`, the growth was 93.1%.
Then `CCOC(=O)c1c(C)nc2c(c1N)CC(=O)N2Cc1ccc(F)cc1`, with 97.1%.
To `C/C(=C\C(=O)c1ccc(Cl)cc1)c1ccc(Cl)cc1` belongs 99.9%.
As to `COc1cccc(-c2nc(-c3ccc(NS(=O)(=O)c4ccccc4)cc3)[nH]c2-c2ccnc(Br)c2)c1`, the growth is 39.8%.
To `O=C1c2cccc3cccc(c23)C(=O)N1Nc1nc(NC2CCCCC2)nc(N2CCOCC2)n1` belongs 91%; to `Cc1ccc(S(=O)(=O)Oc2ccc(NC(=O)c3ccc(Cl)cc3)cc2)cc1`, 94.2%.
To `CCCCNC(=O)Oc1ccc(/C(=C(\C)c2ccc(Cl)cc2)c2ccc(OCCN3CCCCC3)cc2)cc1` belongs 93.5%; to `COc1ccc(OC)c(/C=C2\Oc3cc(OCCN4CCC(Cc5ccccc5)CC4)ccc3C2=O)c1`, 98.8%.
To `COc1ccc(NC2=C(Br)C(=O)C(C)=C(C)C2=O)cc1` belongs 85.2%; to `Cc1c(C(=O)NCCN2CCOCC2)cn2ncnc(Oc3ccc(NC(=O)Nc4ccc(Cl)c(C(F)(F)F)c4)cc3)c12`, 20%.
In the case of `Cc1cccc2c(=O)c3c(sc12)c(NCc1ccccc1)nc1ccccc13`, the growth is 107%.
Then `Cn1cc(-c2ccc3cc(-c4ccc(CC(=O)Nc5cc(C(C)(C)C)nn5C)cc4)cnc3c2)cn1`, with 29.2%; and `CCCCn1c(=O)c(-c2cc(-c3ccc(Cl)cc3)nc(-c3ccc(Cl)cc3)c2)cc2cc(Cl)ccc21`, with 96%.
Then `Cc1nn(-c2ccccc2)c(-n2ccnc2)c1/C=N/Nc1nc(-c2ccc(Cl)c(Cl)c2)cs1`, with 46%.
Turning to `CCC12CCC[N+]3([O-])CCC4(C(=Nc5ccccc54)C(O)(C(=O)OC)C1)C23` (stereo not given), the growth was 102%.
As to `CC(=O)OC[C@H]1OC(Sc2sc(C(=O)c3ccc(C)cc3)c(N)c2-c2nc3ccccc3s2)[C@H](OC(C)=O)[C@@H](OC(C)=O)[C@@H]1OC(C)=O` (stereo not given in full), the growth was 74.4%.
To `O=CN1N=C(c2ccc(Nc3ccnc4cc(Cl)ccc34)cc2)CC1c1ccccc1` (stereo not given) belongs 52.8%; to `COc1nc2ccccc2cc1-c1nc2c(cnn2-c2ccccc2)c(=O)[nH]1`, 42.1%.
Regarding `COC(=O)Nc1ccc(-c2nc(-c3cccc(OC)c3)c(-c3ccnc(Br)c3)[nH]2)cc1`, the growth is 61.6%.
In the case of `O=C(/C=C/c1sc(Cl)nc1Cl)c1ccccc1`, the growth was 96%.
Then `CSc1ncccc1C(=O)OCC(=O)Nc1oc(C)c2c(C)n[nH]c(=O)c12`, with 101%.

Source of the values: PubChem BioAssay (NCI).
